Source: PubChem BioAssay (National Center for Advancing Translational Sciences (NCATS))
FBPA Giardia inh: inhibitors of Giardia lamblia fructose-1,6-bisphosphate aldolase; A8B2U2; 290,000 compounds, 0.71% hits; purified Giardia FBPA; Potency, µM (doses to about 59.6 µM), inactives show top-dose activity, negative = inhibition, usual class: inhibitors; also: nearly all actives have a fitted effect of over 55% in size
Target sequence (A8B2U2 whole entry, looked up): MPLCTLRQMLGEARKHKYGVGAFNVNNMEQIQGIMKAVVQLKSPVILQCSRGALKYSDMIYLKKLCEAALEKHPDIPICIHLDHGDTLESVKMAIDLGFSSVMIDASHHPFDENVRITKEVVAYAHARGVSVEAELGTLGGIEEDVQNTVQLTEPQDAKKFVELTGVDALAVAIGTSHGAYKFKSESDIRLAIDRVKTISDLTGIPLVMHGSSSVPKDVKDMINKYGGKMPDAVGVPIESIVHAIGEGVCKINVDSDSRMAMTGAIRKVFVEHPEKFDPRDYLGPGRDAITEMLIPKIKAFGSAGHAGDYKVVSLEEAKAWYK
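Giardia FBPA (40 nM reagent) was preincubated 10 min at RT with compound (up to 57.5 uM final), then substrate plus GAPDH/TPI/NAD/arsenate coupling system with diaphorase/resazurin was added; resorufin fluorescence (525/598 nm) was read after 20 min.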
Cruzain Triton: cruzain (T. cruzi) inhibition with detergent. purified cruzain, Z-FR-AMC fluorescence, 0.01% Triton. 200,000 compounds, 0.43% hits. P25779. Potency, µM, for the others: max response, negative = inhibition, most hits filed as inhibitors;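 also: plate controls were neutral wells for no effect and buffer without enzyme for full effect; nearly all actives have a fitted effect of over 40% in size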
Target sequence (P25779 123-467 limits assumed): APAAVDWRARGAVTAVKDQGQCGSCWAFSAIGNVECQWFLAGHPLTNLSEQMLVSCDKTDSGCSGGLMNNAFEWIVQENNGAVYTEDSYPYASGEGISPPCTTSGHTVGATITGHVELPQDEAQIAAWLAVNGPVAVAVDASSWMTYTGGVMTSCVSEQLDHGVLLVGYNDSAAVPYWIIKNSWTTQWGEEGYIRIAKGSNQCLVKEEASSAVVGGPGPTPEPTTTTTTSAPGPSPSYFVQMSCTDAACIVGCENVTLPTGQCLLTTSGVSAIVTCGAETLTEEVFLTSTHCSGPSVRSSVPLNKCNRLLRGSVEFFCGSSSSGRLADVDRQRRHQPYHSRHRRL
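Sodium acetate buffer (100 mM, pH 5.5) containing 5 mM DTT and 0.01% Triton X-100 hosted 1.5 nM cruzain and test compound for 15 min at room temperature. Cleavage of 2 uM Z-FR-AMC was then tracked by fluorescence.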
Cruzain inh noDet: blocks cruzain activity in detergent-free assay; 200,000 compounds, 2.3% hits; P25779; purified cruzain, Z-FR-AMC fluorescence, no detergent; Potency, µM, for the others: max response, negative = inhibition, most hits filed as inhibitors;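 also: plate controls were enzyme without inhibitor for no effect and buffer without enzyme for full effect; nearly all actives have a fitted effect of over 40% in size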
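Detergent-free condition (0.00005% Triton X-100) in acetate buffer pH 5.5 with DTT. 1.5 nM enzyme and compound were pre-mixed 15 min, then 2 uM Z-FR-AMC substrate added; reaction progress from fluorescence change between first and third reads (60 s).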
* marks the source's active call; other numbers are inactive results; ? = inconclusive; . = not tested or not shown; [ ] = another dose, or the depositor's remark. Shown is part of a subset that was picked to be rich in hits. Calls follow the shape of the dose curve; as a rule, active = well fitted curve in the direction sought with a large enough effect; inconclusive = small, poorly fitted or top-dose-only effect, or another doubt; inactive = no such curve, though single readings can be large; an effect the other way counts as inactive or inconclusive. Unless noted, % is scaled to controls: 0 for no effect and ±100 for the full control effect; potency is read from the fitted curve at half-maximal effect.

SMILES	FBPA Giardia inh	Cruzain Triton	Cruzain inh noDet
COc1cccc(C2=Nn3c(nnc3-c3ccc(OC)cc3OC)SC2)c1	-7.2%	.	.
C/C(=N\NC(=O)c1ccncc1)c1ccc2ccccc2c1O	.	-0.3%	-5.8%
Cc1ccc(S(=O)(=O)Oc2cccc(/C=N/Nc3ccc(C(=O)O)cc3)c2)cc1	17.7µM*	.	.
COc1cc2ncc3c(-c4ccccc4)nn(CC(=O)NC4CCCCC4)c3c2cc1OC	.	0.3%	-12.8%
Cc1ccc(N2C(S)=C(C#N)C(=O)NC2c2cccs2)cc1 (stereo not drawn)	?	-15.6%	-19.6%
CC(=O)c1ccc(NC(=O)CN2C(=O)/C(=C/C(C)=C/c3ccccc3)SC2=S)cc1	0.6%	-5.0%	10µM*
CC(=O)c1ccc(N2CCN(c3ccc(S(=O)(=O)NCCCN(C)C)cc3[N+](=O)[O-])CC2)cc1	3.8%	.	.
CN(Cc1ccco1)C(=O)c1ccc2c(c1)N(Cc1ccccc1F)C(=O)c1ccccc1S2	.	-3.5%	-14.2%
Cc1c(Cl)cccc1N=c1c([N+](=O)[O-])nn(-c2ccccc2)n1O	8.1%	1.8%	20µM*
C[N@+]1(CCC(=O)c2ccccc2)CC[C@H]2CC[C@H](C2)C1	.	2.7%	2.8%
CC(C)N1CCc2c(sc(NC(=O)CCc3ccccc3)c2C(N)=O)C1	-26.1%	.	.
COc1cc(C/C=C\c2ccccc2)c(OC)cc1O	?	-6.0%	1.0%
CSc1ccc(/C=C(\NC(=O)c2ccc(C)cc2)C(=O)Nc2cccc(C)c2)cc1	6.5%	-0.2%	7.94µM*
Cc1cccc(C(=O)Nc2nnc(S(=O)(=O)N3CCCc4ccccc43)s2)c1	.	-1.7%	-4.0%
COc1ccc(C(=O)Nc2nc(-c3ccc([N+](=O)[O-])cc3)c(-c3ccc(OC)cc3)s2)cc1	0.4%	1.7%	10µM*
CCCCCCC#CC1C=CC(OC(C)=O)C(COC(C)=O)O1 (stereo not drawn)	3.2%[12.9 µM]	.	.
CC(=O)NCC(=O)OCC(=O)N1c2ccccc2Sc2ccccc21	-3.3%	.	.
COc1ccc(OC)c(NC(=O)CS(=O)(=O)Cc2ccccc2)c1	2.3%	.	.
O=[N+]([O-])c1ccccc1S(=O)(=O)N1CCN(Cc2ccccc2)CC1	-29.5%	.	.
Cc1ccc2c(c1)N(C(=O)C1CCN(S(=O)(=O)c3c(C)noc3/C=C/c3ccccc3F)CC1)CCO2	.	-4.9%	12.6µM*
CC1(C)N(O)C(c2ccc(C(=O)O)cc2)=[N+]([O-])C1(C)C	39.7µM*	-2.8%	1.1%
O=C(O)/C(=C\c1ccccc1)Cc1ccccc1	.	5.5%	-0.1%
N#Cc1cccc(CS(=O)(=O)c2nnnn2C2CCCCC2)c1	-6.7%	-2.3%	-13.2%
COc1ccc2c(c1)CC/C(=C\Nc1ccc3c(c1)OCO3)C2=O	7.92µM*	-8.3%	-2.1%
COc1ccccc1NC(=O)c1ccccc1NC(=O)c1cc(Cl)ccc1NC(=O)c1ccco1	3.5%	-4.9%	15.8µM*
SMILES	FBPA Giardia inh	Cruzain Triton	Cruzain inh noDet
CC1=N/C(=C/c2ccc([N+](=O)[O-])cc2)C(=O)N1c1ccc(Cl)cc1Cl	2.5%	0.9%	-18.7%
COc1ccc(NC(=O)C2CC(=O)N/C(=N/N=C/c3ccccc3)S2)cc1 (stereo not drawn)	2.5%	.	.
N=c1oc2cc(O)ccc2cc1C(=O)Nc1ccccn1	-13.7%	.	.
O=C(Nc1nccs1)c1ccc(-c2cccc([N+](=O)[O-])c2)o1	3.3%	.	.
CC(C)NC[C@@H](O)c1ccc(O)c(O)c1	7.06µM*	-0.5%	2.2%
Cc1ccc(C)c(CN2C(=O)C3(OCCCO3)c3ccccc32)c1	2.5%	-6.2%	-2.7%
CCc1ccccc1NC(=O)Cn1c(=O)nc(-c2ccccc2)c2ccccc21	.	-2.9%	-7.1%
Cc1ccc(Cl)cc1N1CCN(C(=O)C2CCN(S(=O)(=O)c3c(C)noc3/C=C/c3ccccc3F)CC2)CC1	.	-2.1%	6.31µM*
O=C(O)c1nnsc1-c1ccc(-c2snnc2C(=O)O)cc1	.	1.1%	-1.1%
COc1ccc(-c2onc(C)c2C)cc1S(=O)(=O)Nc1cccc(C#N)c1	.	-5.0%	2.4%
N#Cc1nc(/C=C/c2ccc(F)cc2)oc1N1CCCCCC1	.	-21.9%	29.0%
Cn1c(=O)[nH]c(=O)c2c1nc(Br)n2CCCc1ccccc1	-5.5%	3.3%	-2.1%
CC1CCc2c(C(=O)OCC(=O)Nc3cccc(S(=O)(=O)N4CCCCCC4)c3)csc2C1 (stereo not drawn)	-2.2%	-0.5%	?
COc1ccc(C(=O)Nc2ccc(N3CCCC3)cc2)cc1	-15.8%	?	10µM*
CCOC(=O)c1c(C)[nH]c(C)c1C(=O)COC(=O)CNC(=O)C1CCCCC1	3.6%	.	.
CC12CCC=CC1C(c1ccoc1)N(Cc1ccccc1)C2=O (stereo not drawn)	11.2%	.	.
CSCC[C@H](NC(=O)[C@H](CC(C)C)NC(=O)CNC(=O)[C@@H]1CCCN1C(=O)[C@H](Cc1ccccc1)NC(=O)[C@H](Cc1ccccc1)NC(=O)[C@H](CC(=O)O)NC(=O)[C@H](Cc1cnc[nH]1)NC(=O)[C@H](CCSC)NC(=O)[C@@H](N)CC(=O)O)C(N)=O	-0.3%	.	.
CC1CCC2(CC1)NC(=O)N(CC(=O)Nc1nc(-c3ccc(F)cc3)cs1)C2=O (stereo not drawn)	-8.8%	6.2%	25.1µM*
Cc1ccc(-n2c(=O)c3oc4ccccc4c3n(Cc3ccccc3F)c2=O)cc1C	.	0.6%	-2.2%
CC(=O)OC[C@@H]1O[C@H](CCO/N=C(\C)CCN2CCCc3nc(C)c(C)cc32)C=C[C@@H]1OC(C)=O	0.4%[12.9 µM]	.	.
Cc1nc2c(ccc3nc(NC(=O)c4ccc5c(c4)OCCO5)sc32)s1	-9.6%	14.1µM*	1.7%
Cc1c(C2=CCN(S(=O)(=O)c3ccc(Br)cc3)CC2)c2ccccc2n1C	-2.8%	-2.4%	10µM*
O=C1NCCN1Cc1cccc(Cl)c1	-15.4%	-0.1%	12.6µM*
NC(=O)c1c(NC(=O)C2COc3ccccc3O2)sc2c1CCN(Cc1ccccc1)C2 (stereo not drawn)	-3.8%	.	.
COc1ccc(CNC(=O)CCc2c(C)nc3c(c(C)nn3-c3ccccc3)c2C)cc1	.	-2.9%	?
SMILES	FBPA Giardia inh	Cruzain Triton	Cruzain inh noDet
Cc1ccc(OCC(=O)Nc2ccc(S(=O)(=O)N(Cc3ccccc3)c3ccccc3)cc2)cc1	.	1.5%	7.94µM*
COc1cccc(OCCn2cc(/C=N/NC(=O)c3ccncc3)c3ccccc32)c1	-0.8%	-11.3%	?
CCOC(=O)c1ccc(NC(=O)Nc2cc(C)on2)cc1	-2.1%	2.0%	15.8µM*
COc1ccc(-c2c(C3C4C=CCCC4(C)C(=O)N3Cc3ccccc3)ccc3ccccc23)cc1OC (stereo not drawn)	3.1%	.	.
O=C(Nc1nc2c(F)cc(F)cc2s1)c1ccc(S(=O)(=O)N2CCc3ccccc32)cc1	.	-1.3%	-17.3%
CCC(CC)c1nnc(NC(=O)c2cccc(S(=O)(=O)N3CCc4ccccc43)c2)s1	.	-2.0%	?
O=C(Cc1c[nH]c2ccccc12)Nc1nc2ccccc2[nH]1	-8.1%	-25.9%	25.1µM*
Cc1ccc(-c2c(C3C4C=CCCC4(C)C(=O)N3Cc3ccccc3)ccc3ccccc23)cc1 (stereo not drawn)	-6.4%	.	.
COc1cccc(C2=Nn3c(nnc3-c3ccccc3C)SC2)c1	9.98µM*	.	.
CCOc1ccc(N(CC)S(=O)(=O)N2CCCC(C(=O)NCc3ccccc3OCC)C2)cc1 (stereo not drawn)	.	-6.0%	28.9%
c1ccc(-c2cc(-c3nnc4n3N=C(c3ccc5ccccc5c3)CS4)[nH]n2)cc1	16.2%	-3.2%	25.1µM*
C=CCOC(=O)NC(c1ccc(F)c(F)c1)C(C(=O)CCl)C(=O)OC (stereo not drawn)	0.4%	-21.0%	-5.3%
N#C/C(C(=O)NCc1ccccc1)=C1/N=C(NC(=O)c2ccco2)c2ccccc21	-9.2%	.	.
COc1cc(-c2cc(OC)c3c(C)oc(C)c3c(=O)c2)ccc1OC(=O)c1ccccc1Cl	.	-20.9%	26.4%
Cc1ccc(NC(=O)c2nc(S(C)(=O)=O)ncc2N(Cc2cccc(F)c2)Cc2ccco2)cc1C	.	-3.1%	?
